Results: the supplement of paper PMC3334620
Whole data set: some 33,000 sequences, median “E-score (-0.5 to 0.5)” near -0.01, cut for the highest 2% near 0.26. This excerpt belongs to a sample that is enriched for the highest values.

target: Ste12 (UniProt P13574); experiment: PBM E-score (8-mer binding enrichment) (E-score (-0.5 to 0.5)); higher = stronger / more preferred TF binding; conditions: protein concentration: 200 nM; construct: GST-DNA-binding domain
How it was run: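 E-scores (a modified Wilcoxon-Mann-Whitney statistic) were assigned by the Universal PBM Analysis Suite to every ungapped eight-base word pooled with its reverse complement. The input came from universal all-10-mer Agilent arrays made double-stranded by primer extension and probed with GST-tagged yeast transcription factors at about 100-200 nM. Fluorescent anti-GST detected bound protein, and masliner normalised the scans.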

UniProt P13574, sequence (P13574 whole entry, the tested form may be a part): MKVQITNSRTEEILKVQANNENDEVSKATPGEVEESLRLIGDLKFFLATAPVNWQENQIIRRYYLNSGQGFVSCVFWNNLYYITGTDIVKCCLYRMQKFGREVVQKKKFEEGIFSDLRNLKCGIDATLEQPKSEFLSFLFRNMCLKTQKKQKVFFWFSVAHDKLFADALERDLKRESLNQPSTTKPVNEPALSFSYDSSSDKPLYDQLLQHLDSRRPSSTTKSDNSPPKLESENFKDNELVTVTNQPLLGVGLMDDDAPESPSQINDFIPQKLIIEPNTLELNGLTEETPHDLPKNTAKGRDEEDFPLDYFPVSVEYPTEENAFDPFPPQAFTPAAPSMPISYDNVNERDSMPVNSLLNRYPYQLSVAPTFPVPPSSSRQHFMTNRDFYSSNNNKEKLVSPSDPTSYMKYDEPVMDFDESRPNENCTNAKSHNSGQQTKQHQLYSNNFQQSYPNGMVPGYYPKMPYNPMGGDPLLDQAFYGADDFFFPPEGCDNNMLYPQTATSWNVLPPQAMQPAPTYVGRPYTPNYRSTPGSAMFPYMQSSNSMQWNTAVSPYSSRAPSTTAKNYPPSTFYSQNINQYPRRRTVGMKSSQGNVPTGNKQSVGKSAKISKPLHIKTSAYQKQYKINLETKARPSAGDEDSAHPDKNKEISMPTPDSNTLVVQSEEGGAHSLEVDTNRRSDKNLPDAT

| Sequence | PBM E-score |
| --- | --- |
| GCCCACCC | 0.344 |
| CTGTAAAA | 0.219 |
| CGACAGAC | -0.00066 |
| CCGCACCC | 0.222 |
| CTTATAAA | 0.223 |
| TTGTAAAA | 0.315 |
| CGTTTAGC | -0.0383 |
| TCCATAAA | 0.11 |
| AGCCTCTC | -0.234 |
| AGGCTTCG | -0.158 |
| CTTAATAC | 0.207 |
| AAAGCGAA | 0.133 |
| AACAAAAT | 0.11 |
| GGCGTGGA | -0.0873 |
| AACCCACA | -0.0351 |
| GGGCATAA | 0.218 |
| AGCGCGGC | 0.0144 |
| AGTTTCTA | 0.16 |
| TCACAAAA | 0.271 |
| CGTTAGGC | -0.0275 |
| ACTAGTTA | 0.027 |
| ACGAATGA | 0.135 |
| CCTGCAGG | -0.16 |
| AAGCCCCG | 0.0304 |
| ACCATAAT | 0.114 |

| Sequence | PBM E-score |
| --- | --- |
| TAAACATA | 0.218 |
| ATCGAAAA | 0.125 |
| ATTTTTGG | 0.183 |
| TGCGTCAA | 0.0654 |
| AGTGGTAT | -0.0443 |
| CGAATTAG | 0.095 |
| GTGCGCAC | 0.355 |
| CAACATCA | 0.0676 |
| GTGATAAA | 0.131 |
| TCCCTCCA | -0.191 |
| GAATGATA | 0.309 |
| TCCAAAGA | 0.0392 |
| ACGGCAAA | 0.277 |
| GACATAGA | 0.0743 |
| CTGTTTCA | 0.484 |
| CATTGTGG | 0.0722 |
| CCCGATAG | 0.0566 |
| GATTTCGC | 0.2 |
| CAAAAGCG | 0.14 |
| GGGTGGGA | 0.319 |
| TCTGAACA | 0.0453 |
| GAATTTCA | -0.0538 |
| AACCAATC | 0.259 |
| GGCCACCA | 0.0635 |
| GAGCGATC | -0.105 |

| Sequence | PBM E-score |
| --- | --- |
| ATGAATGG | 0.33 |
| CTCGCACA | 0.127 |
| CCCATACG | -0.123 |
| AAAAAGCA | 0.108 |
| AGACCACA | -0.0546 |
| AATTAGTC | 0.218 |
| CTAACCTC | -0.0539 |
| AGGGAGGC | -0.122 |
| GTACCGAA | 0.0964 |
| AATGGGAG | 0.021 |
| ATAATTTA | 0.357 |
| ATGTCTGG | 0.0356 |
| AAATTTTG | 0.0681 |
| CTACCACC | -0.102 |
| TTAACTAA | 0.221 |
| TAAATGAA | 0.185 |
| ATAATACG | 0.0652 |
| CCATTTCG | -0.219 |
| ACCCAGAT | 0.0125 |
| TTCTGCAA | 0.182 |
| AGATTATC | -0.0475 |
| CGCAGGCA | -0.062 |
| ACTAATAT | 0.288 |
| GGTAACAC | 0.0298 |
| ACCTAAAT | 0.11 |

| Sequence | PBM E-score |
| --- | --- |
| ATGATACG | 0.25 |
| GGGGTGAA | 0.0185 |
| ACATTTAG | -0.0629 |
| GAAACGCC | 0.288 |
| CCTCCCCA | 0.329 |
| GCTTACTA | 0.00559 |
| CGTTTTAA | 0.319 |
| GTCGCGAA | -0.0274 |
| ATGACATA | 0.222 |
| ACTTTAAA | 0.275 |
| CGCTCCAG | 0.0315 |
| AATTGAGT | 0.195 |
| ACCAATTA | 0.199 |
| CAGGCGGG | 0.0689 |
| ATCAATTA | 0.289 |
| ACATACAC | 0.0702 |
| AAATTAAA | 0.206 |
| AAAAACCC | 0.0736 |
| CTTAAAAG | -0.0909 |
| GAATTTAA | 0.0395 |
| CGTTTGAC | -0.0236 |
| CCCGCCCA | 0.332 |
| AAATGATC | -0.0582 |
| CCCTGAGG | -0.213 |
| CAGCGATC | -0.00075 |

| Sequence | PBM E-score |
| --- | --- |
| ACACCATG | -0.108 |
| AAAACACA | 0.198 |
| AACAACCG | 0.0778 |
| CACTGTTA | -0.0596 |
| AGCCATGG | -0.192 |
| AGGAGGGG | 0.285 |
| ATTTTTGA | 0.298 |
| ATGTTGCG | 0.139 |
| AAGCTCAG | -0.179 |
| ATGTTCCA | 0.18 |
| GCGCGCGA | 0.154 |
| AGCATCTG | -0.159 |
| CCGCCCCG | 0.408 |
| ATGTTACG | -0.0262 |
| AGTAGGCG | -0.256 |
| CAATGGGA | -0.134 |
| CGATGAAA | 0.289 |
| AAAGTCGT | -0.0472 |
| ATCGTTTC | 0.35 |
| GACTGTAA | -0.0138 |
| GTTTGCAA | 0.186 |
| CCGCATCC | -0.0589 |
| AATGTCAT | 0.0301 |
| ATCATCTC | 0.0683 |
| TTCTAAAA | 0.292 |

| Sequence | PBM E-score |
| --- | --- |
| GCTTTAAA | 0.155 |
| GGGATAAC | -0.0162 |
| GCTCTACC | -0.167 |
| GGTGTGAA | 0.19 |
| GTCGAAAC | 0.128 |
| TAAATTTA | 0.334 |
| GCGAGCCA | -0.0412 |
| CCCGCCGG | 0.158 |
| AAGTAACA | 0.291 |
| AAACAGTG | 0.309 |
| CCTTTACA | -0.103 |
| GTCCATAA | -0.172 |
| ACATGAAA | 0.283 |
| GCAAGGGA | -0.0936 |
| TGACATAA | 0.268 |
| TATAATAA | 0.141 |
| AAGTAAAG | -0.0589 |
| AACGTGGT | -0.0847 |
| GTCCAAAC | 0.0248 |
| CGACCTTA | 0.111 |
| AACAGGGC | 0.0987 |
| CGATTTAA | 0.1 |
| ATAACCAG | -0.0264 |
| AAAATTGT | 0.225 |
| CCAATCCA | -0.0476 |

| Sequence | PBM E-score |
| --- | --- |
| ACAAAAAG | 0.125 |
| AAGAAGAA | 0.123 |
| GTTTACGA | 0.0472 |
| CTTGGTTA | 0.052 |
| CAAACACC | 0.121 |
| CTGAAACC | 0.47 |
| CAAAGCGA | 0.0708 |
| GCCGCCGC | -0.0603 |
| TCATGAAA | 0.27 |
| ATTATGAA | 0.265 |
| AACTATTA | 0.0788 |
| AATATAAA | 0.306 |
| AATTTTTC | 0.181 |
| GGCCCCAA | -0.177 |
| ATCCCCTA | -0.0687 |
| AGATGGCT | -0.0505 |
| ATAACCAA | 0.294 |
| ATACATAT | 0.294 |
| GAAATTGA | 0.12 |
| CCTGTTTA | 0.0871 |
| AAACTTTA | 0.294 |
| CATGTAAA | 0.027 |
